# A selection: hits, their analogues and other compounds. The true share with any hit is near 4%.
# Rv3671c protease: inhibits the M. tuberculosis serine protease Rv3671c. P9WHR9. inhibition, % at 5.96 µM. 0.048% of 320,000 active. AID 2606; in the data active means inhibition above about 38%;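 further: extracellular domain of Rv3671c used as enzyme; 0% = enzyme with DMSO and 100% = no enzyme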
# GDH-TPI counter-1: inhibits GDH-TPI coupling enzymes, artifact for Mtb FBA screen. GDH-TPI coupled enzyme counterscreen, NADH absorbance. inhibition, % at 4.8 µM. 1.2% of 360,000 active. AID 588335; in the data active means inhibition above about 30%;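 further: 0% = DMSO wells and 100% = wells lacking the enzyme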
# Mtb bLac sens: beta-lactam sensitization of Mtb H37Rv; M. tuberculosis H37Rv growth with meropenem, percent inhibition; inhibition, % at 25 µM; 0.27% of 330,000 active;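 further: growth measured after seven days incubation then overnight dye step; 0% = bacteria only wells and 100% = bacteria with antibiotic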
# Mtb UGM inh: Mtb UDP-galactopyranose mutase inhibition | 0.06% of 320,000 active | P9WIQ1 | purified UGM, fluorescence polarization probe displacement | AID 504406 | inhibition, % at 10 µM; in the data active means inhibition above about 10%, passing the limit was not always enough
# Target sequence (P9WIQ1 whole entry, looked up): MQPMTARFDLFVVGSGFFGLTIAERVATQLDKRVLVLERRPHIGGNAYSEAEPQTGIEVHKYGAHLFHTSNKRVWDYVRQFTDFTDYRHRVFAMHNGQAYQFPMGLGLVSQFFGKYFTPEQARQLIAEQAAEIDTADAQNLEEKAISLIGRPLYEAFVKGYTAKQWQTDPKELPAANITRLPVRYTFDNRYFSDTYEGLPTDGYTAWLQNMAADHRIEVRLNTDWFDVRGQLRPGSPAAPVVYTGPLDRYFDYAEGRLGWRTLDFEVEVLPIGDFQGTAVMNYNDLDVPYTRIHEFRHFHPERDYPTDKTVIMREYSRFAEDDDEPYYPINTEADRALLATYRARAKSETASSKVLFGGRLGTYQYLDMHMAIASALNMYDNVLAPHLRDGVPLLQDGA
# RecA intein inh: blocks M. tuberculosis RecA intein splicing. P9WHJ3. cell-free RecA intein splicing, fluorescence. inhibition, % (test concentration not listed). 0.75% of 290,000 active. AID 2221; in the data active means inhibition above about 30%;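 further: 0% = vehicle wells and 100% = reference inhibitor control wells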
# Mtb FBA inh: inhibitors of M. tuberculosis fructose-bisphosphate aldolase; inhibition, % at 1 µM; 2.3% of 360,000 active; P9WQA3; purified M. tuberculosis FBA, fluorescence read-out; AID 588726; in the data active means inhibition above about 27%;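 further: 0% = vehicle and 100% = reference inhibitor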
# GFP chromo cs: counter-screen GFP chromophore formation inhibition; shares compounds with RecA intein inh; cell-free GFP chromophore formation, fluorescence; EC50, µM; 83% of 2,100 active
# Rv3671c confirm: confirmation of M. tuberculosis Rv3671c protease inhibitors; inhibition, % at 5.96 µM; shares compounds with Rv3671c protease; 40% of 140 active; in the data active means inhibition above about 38%
# Mtb FBA inh conf: Mtb FBA inhibition, confirmed; AID 651616; inhibition, % at 1 µM; 78% of 5,600 active; purified M. tuberculosis FBA, fluorescence read-out; shares compounds with Mtb FBA inh; in the data active means inhibition above about 27%;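 further: 0% = vehicle wells and 100% = reference inhibitor wells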
# GDH-TPI counter-2: GDH-TPI inhibition counter-screen for FBA inhibitors; shares compounds with Mtb FBA inh; GDH-TPI coupled enzyme counterscreen, fluorescence; inhibition, % at 1 µM; 81% of 5,600 active; AID 652141; in the data active means inhibition above about 10%
# GDH-TPI dose: GDH-TPI dose response counter-screen for Mtb FBA. shares compounds with Mtb FBA inh. GDH-TPI coupled enzyme assay, fluorescence, artifact counterscreen. IC50, µM. 79% of 170 active. AID 652145
# An asterisk follows results filed as active; . = not tested or not shown; + = active, no number. Unless noted, how the calls were made is not given here.
SMILES,Rv3671c protease,GDH-TPI counter-1,Mtb bLac sens,Mtb UGM inh,RecA intein inh,Mtb FBA inh,GFP chromo cs,others
CCCCN(C=O)c1c(CC)nc2ccc(C(=O)NCCOc3ccc(OC)cc3)cn12,.,9.1,.,.,.,2.1,.,
CCCCNC(=O)CCc1c(C)nc2c(c(C)nn2-c2ccccc2)c1C,.,3.6,-0.4,1.2,-2.0,24.8,.,
CCOc1ccc(S(=O)(=O)N2CCCC(C(=O)N3CCN(CC)CC3)C2)cc1Cl (stereo not drawn),-2.1,2.2,-1.2,1.0,1.3,-0.6,.,
O=C(O)c1ccccc1Nc1ccccc1C(=O)O,-4.8,18.6,1.6,.,-1.7,1.9,.,
N#C/C(=C(/O)CSc1ccccn1)c1nc2ccccc2s1,-19.7,7.2,-0.8,2.7,-2.8,-4.4,.,
COc1ccc(CCNc2oc(COc3ccc(Br)cc3)nc2C#N)cc1OC,2.4,-1.0,0.3,-0.9,9.6,1.6,.,
Cc1[nH]c2ccccc2c1/C=N/Nc1nc2ccccc2[nH]1,59.3*,22.7,82.4,2.2,33.9*,1.4,>38,Rv3671c confirm=41.2*
CC1C2CCC(C2)C1OC(=O)c1ccccc1C(=O)O (stereo not drawn),.,2.2,.,.,.,0.1,.,
CCOC(=O)C(NC(C)=O)C(=O)Nc1c(C)cccc1C (stereo not drawn),-11.2,4.2,-6.8,1.5,-0.7,-2.0,.,
Cc1ccc(NC(=O)CSc2ncc(-c3ccccc3)n2C(=O)c2ccccc2)cc1,-0.5,0.3,1.2,0.8,54.3*,-1.7,1.22*,
COc1ccc(CNc2nccn3ccnc23)cc1,.,1.3,.,.,.,-0.5,.,
O=C1C=C(Nc2ccccc2C(=O)O)c2ccccc2C1=O,-71.0,12.1,17.0,2.3,96.7*,37.9*,2.47*,Mtb FBA inh conf=+;GDH-TPI counter-2=157.1*
Cc1ccc(C)c(NC(=O)CSc2n[nH]c(-c3ccccn3)n2)c1,6.5,-0.7,93.0,1.9,50.5*,4.3,>38,
Cc1ccc(C)c(N2CCN(C3CCCC(C)C3)CC2)c1 (stereo not drawn),1.2,2.2,.,-2.3,1.5,2.1,.,
CCCCCC(=O)N1C[C@@H](O)[C@H](n2cc(C3CC3)nn2)C[C@@H]1c1ccc(OC)cc1,.,15.5,.,.,.,-1.4,.,
Cc1cccc(OCCNC(=O)c2cc(C3CC3)nc3c2cnn3C(C)C)c1,.,4.4,.,.,.,-0.4,.,
CCOC(=O)c1c(NC(=O)c2ccco2)n(C2CCCCC2)c2nc3ccccc3nc12,-32.1,15.2,68.5,1.3,54.8*,62.7*,21.2*,Mtb FBA inh conf=14.4;GDH-TPI counter-2=9.2;GDH-TPI dose=2.91*
CCC(=O)NC(=S)Nc1ccc(N2CCN(C(=O)c3ccc(Cl)cc3)CC2)cc1,-9.9,3.8,95.7,-0.5,1.7,-0.5,.,
CCN(Cc1ccccc1)C(c1ccc(C)cc1)c1nnnn1C(C)(C)CC (stereo not drawn),9.9,10.0,9.3,1.5,30.3*,3.3,>38,
Cc1cc(C)n2nc(SCc3nnc(SCc4ccccc4)s3)nc2n1,-0.7,-1.9,4.8,2.0,-2.5,-2.2,.,
CS(=O)(=O)c1ccc(C(=O)OCc2nnc(-c3ccccc3)o2)cc1[N+](=O)[O-],.,2.8,.,.,73.5*,2.5,13.6*,
O=C(N/N=C/c1cc(Cl)cc([N+](=O)[O-])c1O)c1ccccc1NS(=O)(=O)c1cccs1,0.2,13.0,9.1,3.2,33.2*,-0.2,>38,
COc1cc(/C=C2\C(=O)N(CCC#N)N=C2C)ccc1OCC(=O)Nc1ccccc1,-210.8,0.0,1.8,-1.5,78.9*,-1.3,5.61*,

# Screens (PubChem BioAssay)
